Source: PubChem BioAssay AID1159580 (chemical genetic matrix, 2015)
The campaign covered roughly 5,500 compounds. About 2,000 (36%) were called active. Roughly 18% stayed inconclusive and do not appear here. The list shows a part of the results. Values without a mark were called inactive. Cut-off read from the data, not from the text of the source: active = normalized growth mostly below about 0.91 (no sharp cut-off); inconclusive = no clear call, values can overlap the other calls; inactive = mostly above about 0.92.

Experiment: chemical genetic growth profiling, strain panel (AID 1159580);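 note: tested at 20 µM; growth read once vehicle control cultures reached saturation at 30 °C; 1 = growth at the plate median or of vehicle wells; lower values mean less growth of the strain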
Conditions: S. cerevisiae deletion strains, growth OD
[1] = locus YAL013W, strain DEP1, hits give low values
[2] = locus YDL101C, strain DUN1, hits give low values
[3] = locus YDR150W, strain NUM1, hits give low values
[4] = locus YEL061C, strain CIN8, hits give low values
[5] = locus YGR078C, strain PAC10, hits give low values
[6] = locus YHR030C, strain SLT2, hits give low values
[7] = locus YHR087W, strain rtc3, hits give low values
[8] = locus YJR043C, strain POL32, hits give low values
[9] = locus YJR075W, strain HOC1, hits give low values
[10] = locus YLR039C, strain RIC1, hits give low values
[11] = locus YLR058C, strain SHM2 (second series), hits give low values
[12] = locus YLR085C, strain ARP6, hits give low values
[13] = locus YLR262C, strain YPT6, hits give low values
[14] = locus YML094W, strain GIM5, hits give low values
[15] = locus YMR219W, strain ESC1, hits give low values
[16] = locus YMR263W, strain SAP30, hits give low values
[17] = locus YNL153C, strain GIM3, hits give low values
[18] = locus YNL298W, strain CLA4 (second series), hits give low values
[19] = locus YNL322C, strain KRE1, hits give low values
[20] = locus YNR030W, strain Alg12, hits give low values
[21] = locus YPL055C, strain LGE1, hits give low values
[22] = locus YPL241C, strain CIN2, hits give low values
[23] = locus YPR135W, strain CTF4, hits give low values

Molecule `O=C(O)c1oc(C(=O)O)c(OCc2ccccc2)c1OCc1ccccc1` has a normalized growth [1] of 1.01, a normalized growth (locus YBR229C, strain ROT2, hits give low values) of 1.02 and a normalized growth (locus YCL061C, strain MRC1, hits give low values) of 0.984. It also gave a normalized growth [2] of 0.973, a normalized growth (locus YDL134C, strain PPH21, hits give low values) of 0.998 and a normalized growth [3] of 0.973. It also gave a normalized growth [4] of 1.01, a normalized growth [5] of 0.976 and a normalized growth [6] of 0.963. For the same molecule, the normalized growth [7] was 1.03, the normalized growth [8] was 0.965 and the normalized growth [9] was 0.988. For the same molecule, the normalized growth [10] was 0.993, the normalized growth [11] was 1.02 and the normalized growth [12] was 1.01. It also gave a normalized growth [13] of 0.981, a normalized growth [14] of 1.03 and a normalized growth [15] of 0.997. It also gave a normalized growth [16] of 0.997, a normalized growth (locus YMR307W, strain GAS1, hits give low values) of 1.03 and a normalized growth [17] of 0.988. It also gave a normalized growth [18] of 0.986, a normalized growth [19] of 0.963 and a normalized growth [20] of 0.998. For the same molecule, the normalized growth [21] was 1.07, the normalized growth [22] was 1.01 and the normalized growth [23] was 1.
In the case of `OC(COCc1ccccc1)Cn1c2ccccc2c2ccccc21` (stereo not drawn), the normalized growth (locus YAR019C, strain CDC15, hits give low values) is reported as 0.951, the normalized growth (locus YBL105C, strain PKC1, hits give low values) is reported as 0.95 and the normalized growth (locus YBR135W, strain CKS1, hits give low values) is reported as 0.951. The normalized growth (locus YBR136W, strain MEC1, hits give low values) was 0.952, the normalized growth (locus YBR160W, strain CDC28, hits give low values) was 0.955 and the normalized growth (locus YDL017W, strain CDC7, hits give low values) was 0.953. For the same molecule, the normalized growth (locus YDL028C, strain MPS1, hits give low values) was 0.951, the normalized growth [2] was 0.98 and the normalized growth (locus YDL108W, strain KIN28, hits give low values) was 0.952. It also gave a normalized growth (locus YDL132W, strain cdc53, hits give low values) of 0.952, a normalized growth (locus YDL214C, strain PRR2, hits give low values) of 0.903 and a normalized growth (locus YDR052C, strain DBF4, hits give low values) of 0.965. The normalized growth (locus YDR054C, strain cdc34, hits give low values) was 0.939, the normalized growth (locus YDR226W, strain ADK1, hits give low values) was 0.965 and the normalized growth (locus YDR477W, strain SNF1, hits give low values) was 0.888. It also gave a normalized growth (locus YER123W, strain YCK3, hits give low values) of 0.888, a normalized growth (locus YER133W, strain GLC7, hits give low values) of 0.876 and a normalized growth (locus YFL009W, strain cdc4, hits give low values) of 0.964. For the same molecule, the normalized growth (locus YFL029C, strain CAK1, hits give low values) was 0.947, the normalized growth (locus YFR003C, strain YPI1, hits give low values) was 0.947 and the normalized growth (locus YFR019W, strain FAB1, hits give low values) was 0.954. It also gave a normalized growth (locus YFR028C, strain CDC14, hits give low values) of 0.96, a normalized growth (locus YGR040W, strain KSS1, hits give low values) of 0.888 and a normalized growth (locus YGR052W, strain FMP48, hits give low values) of 0.874. The normalized growth (locus YGR092W, strain DBF2, hits give low values) was 0.838, the normalized growth [6] was 0.632 (active) and the normalized growth (locus YHR079C, strain IRE1, hits give low values) was 0.729. For the same molecule, the normalized growth (locus YHR082C, strain KSP1, hits give low values) was 0.91, the normalized growth (locus YHR205W, strain SCH9, hits give low values) was 0.936 and the normalized growth (locus YIL147C, strain SLN1, hits give low values) was 0.953. The normalized growth (locus YJL095W, strain BCK1, hits give low values) was 0.866, the normalized growth (locus YJL128C, strain PBS2, hits give low values) was 0.917 and the normalized growth (locus YJL157C, strain FAR1, hits give low values) was 0.882. For the same molecule, the normalized growth (locus YJR016C, strain ILV3, hits give low values) was 0.953, the normalized growth (locus YJR066W, strain TOR1 (second series), hits give low values) was 0.917 and the normalized growth (locus YJR066W, strain TOR1, hits give low values) was 0.886. The normalized growth (locus YKL048C, strain ELM1, hits give low values) was 0.973, the normalized growth (locus YKL067W, strain YNK1, hits give low values) was 0.905 and the normalized growth (locus YKL101W, strain HSL1, hits give low values) was 0.891. The normalized growth (locus YKL193C, strain SDS22, hits give low values) was 0.953, the normalized growth (locus YKL203C, strain TOR2, hits give low values) was 0.877 and the normalized growth (locus YLR113W, strain HOG1, hits give low values) was 0.769 (active). For the same molecule, the normalized growth (locus YLR133W, strain CKI1, hits give low values) was 0.893, the normalized growth (locus YLR403W, strain SFP1, hits give low values) was 0.907 and the normalized growth (locus YML070W, strain DAK1, hits give low values) was 0.876. The normalized growth (locus YMR001C, strain CDC5, hits give low values) was 0.944, the normalized growth (locus YMR205C, strain PFK2 (second series), hits give low values) was 0.939 and the normalized growth (locus YMR277W, strain FCP1, hits give low values) was 0.955. For the same molecule, the normalized growth (locus YNL006W, strain LST8, hits give low values) was 0.946, the normalized growth (locus YNL020C, strain ARK1, hits give low values) was 0.881 and the normalized growth (locus YNL161W, strain CBK1, hits give low values) was 0.947. The normalized growth (locus YNL183C, strain NPR1, hits give low values) was 0.885, the normalized growth (locus YNL207W, strain RIO2, hits give low values) was 0.946 and the normalized growth (locus YNL222W, strain SSU72, hits give low values) was 0.958. For the same molecule, the normalized growth (locus YNL307C, strain MCK1 (second series), hits give low values) was 0.885, the normalized growth (locus YOL078W, strain AVO1, hits give low values) was 0.959 and the normalized growth (locus YOL136C, strain PFK27, hits give low values) was 0.898. The normalized growth (locus YOR061W, strain CKA2, hits give low values) was 0.924, the normalized growth (locus YOR119C, strain RIO1, hits give low values) was 0.933 and the normalized growth (locus YOR231W, strain MKK1, hits give low values) was 0.837. The normalized growth (locus YOR329C, strain SCD5, hits give low values) was 0.952, the normalized growth (locus YPL031C, strain PHO85, hits give low values) was 0.845 and the normalized growth (locus YPL204W, strain HRR25, hits give low values) was 0.791. The normalized growth (locus YPL209C, strain IPL1, hits give low values) was 0.955, the normalized growth (locus YPL256C, strain CLN2, hits give low values) was 0.792 (active) and the normalized growth (locus YPR025C, strain CCL1, hits give low values) was 0.953. For the same molecule, the normalized growth (locus YPR106W, strain ISR1, hits give low values) was 0.95, the normalized growth (locus YPR111W, strain DBF20, hits give low values) was 0.933 and the normalized growth (strain NNK1, hits give low values) was 0.932. For the same molecule, the normalized growth (strain TSCII, hits give low values) was 0.945.
For `OCC(O)Cn1c2ccccc2c2ccccc21` (stereo not drawn), the normalized growth [1] was 1.01, the normalized growth [2] was 1.04 and the normalized growth [3] was 1.03. It also gave a normalized growth [4] of 0.986, a normalized growth [5] of 1.02 and a normalized growth (locus YGR229C, strain SMI1, hits give low values) of 0.994. It also gave a normalized growth [6] of 1.07, a normalized growth [7] of 0.953 and a normalized growth (locus YJL187C, strain SWE1, hits give low values) of 1. The normalized growth [8] was 0.987, the normalized growth [9] was 1.01 and the normalized growth [10] was 0.982. It also gave a normalized growth [11] of 0.988, a normalized growth [12] of 0.97 and a normalized growth [13] of 0.959. For the same molecule, the normalized growth [14] was 0.975, the normalized growth [15] was 0.986 and the normalized growth [16] was 1.01. It also gave a normalized growth [17] of 1.02, a normalized growth [18] of 0.984 and a normalized growth [19] of 0.999. For the same molecule, the normalized growth [20] was 0.977, the normalized growth (locus YOL006C, strain TOP1, hits give low values) was 1 and the normalized growth [21] was 0.932. It also gave a normalized growth [22] of 0.985 and a normalized growth [23] of 1.02.
